Laboratory results: PubChem BioAssay

Assay: viability loss with induced miR-34 in A549 – imaging, A549 dox-inducible miR-34, nuclei and caspase counts, primary screen (AID 1347080); further: test concentration not given here
Conditions: A549 miR-34 inducible, Hoechst nuclei count, 48 h; measured here: relative caspase fold change +Dox/-Dox

Row | Compound | fold change
1 | COC(=O)CCC[C@H](O)[C@H](O)CO | 0.845
2 | O=C(Cc1ccccc1Nc1c(Cl)cccc1Cl)Oc1ccc(-c2cc(=S)ss2)cc1 | 1.55
3 | CCCCCCCC/C=C\CCCCCCCCCCCC(N)=O | 0.823
4 | O=S(=O)(NO)c1ccccc1 | 0.412
5 | CCCc1oc(CCC(=O)O)c(C(=O)O)c1C | 0.896
6 | CCCCC[C@](C)(O)/C=C/[C@@H]1[C@@H](C/C=C\CCCC(=O)O)[C@@H](O)C[C@H]1O | 1.48
7 | CCCC[C@H](C)C[C@H](O)/C=C/[C@@H]1[C@@H](CCCCCCC(=O)O)[C@@H](O)C[C@H]1O | 1.78
8 | CCCCC/C=C\C/C=C\C/C=C\C/C=C\CCCC(=O)OCC(O)CO (stereo not drawn) | 0.738
9 | CCCCCCCCCC(=O)N[C@@H](Cc1c[nH]c2ccccc12)C(=O)N[C@@H](CC(N)=O)C(=O)N[C@@H](CC(=O)O)C(=O)N[C@@H]1C(=O)NCC(=O)N[C@@H](CCCN)C(=O)N[C@@H](CC(=O)O)C(=O)N[C@H](C)C(=O)N[C@@H](CC(=O)O)C(=O)NCC(=O)N[C@H](CO)C(=O)NC([C@@H](C)CC(=O)O)C(=O)N[C@@H](CC(=O)c2ccccc2N)C(=O)OC1C (stereo partly drawn) | 0.725
10 | CCCCCCOC(=O)[C@@]1(O)CC2OC1(C)n1c3ccccc3c3c4c(c5c6ccccc6n2c5c31)C(=O)NC4 (stereo partly drawn) | 1.42
11 | CCCC[C@H](CCC(=O)O)NC(=O)CCCCCCc1ccccc1 | 1.71
12 | C/C(O)=C1\C(=O)[C@@H]2[C@H]3c4c[nH]c5cccc(c45)C[C@H]3C(C)(C)N2C1=O | 0.893
13 | O=C(O)CCC/C=C/C[C@@H]1[C@@H](CC[C@@H](O)CCc2ccccc2)[C@H](O)C[C@@H]1O | 1.3
